Test results: PubChem BioAssay (NCATS)
Inconclusive results are not listed. The source made the active and inactive calls. Unless noted, calls follow the shape of the dose curve; as a rule, active = well fitted curve in the direction sought with a large enough effect; inconclusive = small, poorly fitted or top-dose-only effect, or another doubt; inactive = no such curve, though single readings can be large; an effect the other way counts as inactive or inconclusive.

Experiments:
[1] = qHTS to identify inhibitors of the type 1 interferon - major histocompatibility complex class I in skeletal muscle: primary screen against the NCATS LOPAC collection (AID 1347405);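 also: human myoblasts with HiBiT tag on endogenous HLA-B stimulated by IFN-beta; lytic HiBiT luminescence reporting HLA-B protein level; % is scaled to controls: 0 for no effect and ±100 for the full control effect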
Procedure, shortened: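 IFN-beta-stimulated (4 ng/ml) HLA-B HiBiT knock-in myoblasts, compound-treated 24 hrs up to 46 uM final; signal via LgBiT complementation and furimazine luminescence.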

[2] = qHTS to identify inhibitors of the type 1 interferon - major histocompatibility complex class I in skeletal muscle: primary screen against the NCATS Pharmaceutical Collection (AID 1347407);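 also: luminescence of HiBiT knocked into endogenous HLA-B as interferon-induced MHC class I level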; also: potency is read from the fitted curve at half-maximal effect; as to activity change, negative = inhibition: % is scaled to controls: 0 for no effect and ±100 for the full control effect
Procedure, shortened: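 Luminescence from HiBiT-tagged endogenous HLA-B*08:01 served as the read-out of IFN-beta-induced MHC class I in CRISPR-engineered C25cl48 myoblasts. Cells received 4 ng/ml IFN-beta plus compound (high final 46 uM, […]) for 24 h.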

[3] = qHTS for inhibitors of adenylyl cyclases using a fission yeast platform: a pilot screen against the NCATS LOPAC library (AID 1347410);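 also: plate controls were DMSO vehicle for no effect and DPI positive control for full effect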
Procedure, shortened: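 Fission yeast qHTS: CHP2027 cells (AC9-GNAS-PDE4D2, fbp1-GFP), 5x10^6 cells/mL working density, EMM + His/Lys/Ura; LOPAC at up to 57 µM final; 18 h dark, 30C; GFP by laser cytometry. DPI positive control, DMSO vehicle.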

[4] = biological target: Protein phosphatase 1D (Homo sapiens) (UniProt O15297); assay: RapidFire Mass Spectrometry qHTS Assay for Modulators of WT P53-Induced Phosphatase 1 (WIP1) (AID 1347424);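 also: amount of dephosphorylated VEPPL-S-QETFS peptide product formed by WIP1; series mostly up to about 63 µM; plate controls were DMSO wells for no effect and GSK830371 inhibitor control at 10 µM for full effect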
Protein phosphatase 1D (Homo sapiens), sequence (O15297 whole entry, looked up): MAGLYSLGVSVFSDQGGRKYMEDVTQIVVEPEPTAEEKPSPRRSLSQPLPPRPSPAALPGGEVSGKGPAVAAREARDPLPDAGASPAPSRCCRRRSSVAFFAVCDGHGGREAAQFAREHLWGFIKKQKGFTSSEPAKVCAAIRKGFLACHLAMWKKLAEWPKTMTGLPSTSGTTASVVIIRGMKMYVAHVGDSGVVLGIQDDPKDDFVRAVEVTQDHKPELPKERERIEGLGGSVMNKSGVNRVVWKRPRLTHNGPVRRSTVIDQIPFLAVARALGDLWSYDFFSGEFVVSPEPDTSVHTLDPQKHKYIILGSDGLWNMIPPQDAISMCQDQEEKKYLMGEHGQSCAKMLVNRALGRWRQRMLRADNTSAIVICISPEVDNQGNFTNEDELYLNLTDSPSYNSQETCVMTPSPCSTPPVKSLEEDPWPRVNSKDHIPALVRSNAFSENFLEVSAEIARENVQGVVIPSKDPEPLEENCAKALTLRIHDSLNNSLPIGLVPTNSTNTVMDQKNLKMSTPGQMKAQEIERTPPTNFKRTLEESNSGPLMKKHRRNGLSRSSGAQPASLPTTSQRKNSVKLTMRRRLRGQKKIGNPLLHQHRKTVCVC
Procedure, shortened: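 RapidFire mass spectrometry measured dephosphorylated peptide after 5 min room-temperature reaction of 2 uM VEPPL-pS-QETFS with 10 nM WIP1 (50 mM Tris-HCl pH 7.5, 30 mM MgCl2, 0.1 mM EGTA, BSA), following 1 hr compound preincubation; 1 uM isotope-labelled product standard.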

[5] = Validation qHTS assay for inhibitors of Activation Induced Cytidine Deaminase (AID): UDG Counterscreen signal (AID 1347427); also: 0% is about no effect
Procedure, shortened: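 Fluorescence at 560 nm excitation, 665 nm emission reports UDG signal after 250 mM NaOH (2x) addition and 30 min. Enzymes (AID 1 uM, UDG 2 U/mL, at 4/3x) preincubated 10 min with compound, then 4 h with 4x 250 nM DJC20/DJC23 substrate at room temperature.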

[6] = biological target: Single-stranded DNA cytosine deaminase (Homo sapiens) (UniProt Q9GZX7); assay: Validation qHTS assay for inhibitors of Activation Induced Cytidine Deaminase (AID): AID signal (AID 1347429); also: % is scaled to controls: 0 for no effect and ±100 for the full control effect
Single-stranded DNA cytosine deaminase (Homo sapiens), sequence (Q9GZX7 whole entry, looked up): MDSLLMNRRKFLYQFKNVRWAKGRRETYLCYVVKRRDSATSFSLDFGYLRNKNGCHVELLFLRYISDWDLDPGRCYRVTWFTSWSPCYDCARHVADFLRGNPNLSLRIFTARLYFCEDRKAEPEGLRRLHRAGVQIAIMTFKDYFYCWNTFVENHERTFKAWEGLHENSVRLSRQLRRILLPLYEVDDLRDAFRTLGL
Procedure, shortened: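 Compounds (up to 114 uM final) are tested against AID plus UDG using DJC20/DJC23 FRET substrate. Reactions incubate 4 hr at room temperature, receive NaOH for 30 min, and are read at Ex 540/Em 590 nm.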

[7] = Primary qHTS for Huh7 cytotoxicity: counterscreen for inhibitors of MERS-S pseudotyped particle cell entry (AID 1479147; calls by dose curve)
[8] = Primary qHTS for inhibitors of MERS-S pseudo-typed particle cell entry (AID 1479149; calls by dose curve; also: nearly all actives have a fitted effect of over 60% in size)
[9] = Primary qHTS for Vero E6 cytotoxicity: counterscreen for inhibitors of SARS-S pseudo-typed particle cell entry (AID 1479150; calls by dose curve)
[10] = Primary qHTS for inhibitors of La Crosse Virus (LACV) - induced cell death in SH-SY5Y cells (AID 1508616);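 also: top concentration of the series differs between compounds; 0% = infected DMSO wells and 100% = uninfected DMSO wells; higher means more rescue of cells from virus-induced death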
Procedure, shortened: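 Screening measures cell viability in LACV-infected SH-SY5Y cultures. Compound was added before virus (0.01 MOI), and ATP was detected by luminescence 6 days later.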

[11] = biological target: Calcium and integrin-binding protein 1 (Homo sapiens) (UniProt Q99828); assay: Validation qHTS for Identification of Calcium Integrin Binding protein 1 (CIB1) Competitor (AID 1508618); also: % is scaled to controls: 0 for no effect and ±100 for the full control effect
Calcium and integrin-binding protein 1 (Homo sapiens), sequence (Q99828 whole entry, looked up): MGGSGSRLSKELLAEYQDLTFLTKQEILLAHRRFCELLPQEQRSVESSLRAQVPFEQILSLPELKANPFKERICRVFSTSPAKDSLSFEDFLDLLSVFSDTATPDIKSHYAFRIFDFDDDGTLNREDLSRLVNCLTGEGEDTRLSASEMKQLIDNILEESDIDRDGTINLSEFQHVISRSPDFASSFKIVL
Procedure, shortened: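 Fluorescence polarization with 1 uM CIB1-GST and 100 nM FITC-alphaIIb peptide in HEPES pH 7.4, NaCl, 5 mM CaCl2, Tween20. Compounds at up to 114 uM final, preincubated with protein 15 min; read after 15 min more at RT.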

[12] = Primary qHTS for inhibitors of SARS-S pseudo-typed particle cell entry (AID 1479145; calls by dose curve; also: nearly all actives have a fitted effect of over 45% in size)
[13] = qHTS for inhibitors of Rabies Virus screened against the NCATS CANVASS Library (AID 1347402; calls by dose curve; also: series mostly up to about 46 µM; 0% is about no effect)
[14] = biological target: Protein phosphatase 1D (Homo sapiens) (UniProt O15297); assay: Rhodamine-PBP qHTS Assay for Modulators of WT P53-Induced Phosphatase 1 (WIP1) (AID 1347425); also: % of control where 0% means no effect
Procedure, shortened: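 WIP1 (5 nM final) was preincubated with compound for 1 hour at room temperature. It then dephosphorylated 10 uM VEPPL-pS-QETFS peptide in Tris-HCl pH 7.5 with 30 mM MgCl2. Released Pi was detected by 10 uM Rh-PBP fluorescence (ex 525/em 598 nm) read at 1-min intervals for 11 min, as delta f1 - f0.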

[15] = qHTS to identify inhibitors of the type 1 interferon - major histocompatibility complex class I in skeletal muscle: primary screen against the NCATS Mechanism Interrogation Plate v5.0 (MIPE) Libary (AID 1347411); also: nearly all actives have a fitted effect of over 65% in size; also: potency is read from the fitted curve at half-maximal effect;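 as to activity change, negative = inhibition: plate controls were vehicle for no effect and reference inhibitor for full effect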
Procedure, shortened: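 IFN-beta-driven (4 ng/ml) HLA-B-HiBit expression in CRISPR-tagged C25cl48 myoblasts; compounds 11-pt, 1:3, max 46 uM, 24 hr exposure; lytic NanoLuc complementation luminescence.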

[16] = Viability qHTS for inhibitors of the SERCaMP assay screened against the NCATS CANVASS Library (AID 1347400); also: series mostly up to about 92 µM; % is scaled to controls: 0 for no effect and ±100 for the full control effect; nearly all actives have a fitted effect of over 70% in size
Procedure, shortened: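 Measures loss of viability in SERCaMP reporter SH-SY5Y cells treated for 48 h with compounds; luminescent ATP detection by CellTiter-Glo.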

[17] = Redox Reaction Profiling qHTS: Assay Interference Panel against the NCATS CANVASS Library (AID 1347401);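 also: 100% = activation by 2 µM chloranil control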
Procedure, shortened: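 Redox-cycling liability assessed as DTT-driven conversion of resazurin (5 uM, with 200 uM DTT, HEPES pH 7.3) to fluorescent resorufin. Fluorescence at 525/598 nm measured initially and after 15 min dark incubation.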

CC(C)N(CCC(C(N)=O)(c1ccccc1)c1ccccn1)C(C)C (configuration not stated)
inactive: outcome [1] | Potency [2] | outcome [3] | Potency [4] | outcome [5] | outcome [6] | Potency [7] | Potency [8] | Potency [9] | outcome [10] | outcome [11]

CCCCCN(C)CCC(O)(P(=O)(O)O)P(=O)(O)O
inactive: outcome [1] | outcome [3] | activity change, negative = inhibition [12] -12.9% [at 11.4 µM] | activity change, negative = cytotoxicity [7] 3.48% [at 11.4 µM] | activity change, negative = inhibition [8] -24.6% [at 11.4 µM] | activity change, negative = cytotoxicity [9] 1.39% [at 11.4 µM] | outcome [11]

COc1ccc2[nH]cc(CCNC(C)=O)c2c1
inactive: outcome [13] | Potency [12] | Potency [7] | Potency [8] | Potency [9]

COC(=O)[C@@H]1[C@H]2C[C@H]3c4[nH]c5ccccc5c4CCN3C[C@@H]2CC[C@@H]1O
inactive: outcome [13] | Potency [12] | Potency [7] | Potency [8] | Potency [9]

Cc1ncsc1CCCl
inactive: outcome [1] | Potency [2] | outcome [3] | outcome [14] | outcome [5] | outcome [6] | Potency [12] | Potency [7] | Potency [8] | Potency [9] | outcome [10] | outcome [11]

CCCCC/C=C\C/C=C\C/C=C\C/C=C\CCCC(=O)NCC(=O)O
inactive: Potency [2] | Potency [4] | outcome [14] | outcome [5] | outcome [10]

CC(C)(C)NCC(O)c1cc(Cl)c(N)c(C(F)(F)F)c1 (configuration not stated)
inactive: Potency [2] | Potency [4] | outcome [14] | Potency [12] | Potency [7] | Potency [8] | Potency [9] | outcome [10]

COc1cccc2c1C(=O)c1c(O)c3c(c(O)c1C2=O)C[C@@](O)(C(=O)CO)CC3OC1CC(N2CCOC(OC)C2)C(O)C(C)O1 (some centres not stated)
active: Potency [2] 2.97 µM | Potency [15] 0.093 µM
inactive: Potency [4] | outcome [14] | Potency [12] | Potency [8] | Potency [9] | outcome [10]

O=C(O)CCCc1ccc(N(CCCl)CCCl)cc1
inactive: Potency [2] | Potency [15] | outcome [14] | outcome [5] | outcome [6] | Potency [7] | Potency [8] | Potency [9] | outcome [10]

O=c1[nH]oc2c1CCNC2
inactive: outcome [1] | Potency [2] | Potency [4] | outcome [14] | outcome [5] | outcome [6] | outcome [10] | outcome [11]

C[C@@H]1O[C@@H](OC[C@H]2O[C@@H](Oc3c(-c4ccc(O)c(O)c4)oc4cc(O)cc(O)c4c3=O)[C@H](O)[C@@H](O)[C@@H]2O)[C@H](O)[C@H](O)[C@H]1O
inactive: outcome [13] | Potency [12] | Potency [7] | Potency [8] | Potency [9]

C[C@]12Cc3cn[nH]c3C[C@@H]1CC[C@@H]1[C@@H]2CC[C@@]2(C)[C@H]1CC[C@]2(C)O
inactive: Potency [2] | Potency [15] | Potency [4] | outcome [14] | outcome [10]

COc1cccc([C@@]2(O)CCCC[C@@H]2CN(C)C)c1
inactive: Potency [2] | Potency [4] | outcome [14]

CC(C)(C)NCC(O)c1ccccc1Cl (configuration not stated)
inactive: outcome [1] | Potency [2] | outcome [3] | Potency [4] | outcome [14] | outcome [5] | outcome [6] | Potency [12] | Potency [7] | Potency [8] | Potency [9] | outcome [10] | outcome [11]

COc1ccc2c(c1OC)C(=O)O[C@H]2[C@@H]1c2cc3c(cc2CCN1C)OCO3
inactive: outcome [1] | Potency [2] | outcome [3] | Potency [4] | outcome [14] | outcome [5] | outcome [6] | Potency [12] | Potency [7] | Potency [8] | Potency [9] | outcome [10] | outcome [11]

CN1CCC[C@@H]1c1cccnc1
inactive: outcome [13] | Potency [12] | Potency [7] | Potency [8] | Potency [9]

Clc1ccc(C(c2ccc(Cl)cc2)C(Cl)(Cl)Cl)cc1
inactive: Potency [2] | Potency [4] | outcome [14] | Potency [12] | Potency [7] | Potency [8] | Potency [9] | outcome [10]

C#CC(O)(C=CCl)CC (configuration not stated)
inactive: Potency [2] | Potency [4] | outcome [14] | Potency [12] | Potency [7] | Potency [8] | Potency [9] | outcome [10]

COC1CC(=C(c2cccs2)c2cccs2)C[N+](C)(C)C1 (configuration not stated)
inactive: Potency [2] | Potency [4] | outcome [14] | Potency [12] | Potency [7] | Potency [8] | Potency [9] | outcome [10]

O=C(O)c1cc(O)c(O)c(O)c1
inactive: outcome [13] | Potency [12] | Potency [7] | Potency [8] | Potency [9]

O=P1(N(CCCl)CCCl)NCCCO1 (configuration not stated)
inactive: outcome [1] | Potency [2] | outcome [3] | Potency [15] | outcome [14] | outcome [5] | outcome [6] | Potency [12] | Potency [7] | Potency [8] | Potency [9] | outcome [10] | outcome [11]

CCC1(c2ccc(N)cc2)CCC(=O)NC1=O (configuration not stated)
inactive: outcome [1] | Potency [2] | outcome [3] | Potency [15] | Potency [4] | outcome [14] | outcome [5] | outcome [6] | Potency [12] | Potency [7] | Potency [8] | Potency [9] | outcome [10] | outcome [11]

NCCc1ccc(O)cc1
inactive: outcome [16] | outcome [17] | outcome [1] | Potency [2] | outcome [3] | Potency [4] | outcome [14] | outcome [5] | outcome [6] | outcome [10] | outcome [11]

C=CCC1(C(C)CC)C(=O)NC(=O)NC1=O (configuration not stated)
inactive: Potency [2] | Potency [4] | outcome [14] | Potency [12] | Potency [7] | Potency [8] | Potency [9] | outcome [10]
